# Results published in PubChem BioAssay.
# Where “and” joins values, the source holds several entries; their conditions need not be identical. Identical values can stand only once. Inconclusive results are not listed. Calls of active or inactive are those of the source. Unless noted, cut-off not given; nearly all actives show AC50 up to about 30 µM.
# Key:
# [1] = viability loss in pontine glioma line – cell-based, SU-DIPG-XIII, MIPE4.0, CellTiter-Glo, qHTS, dose response (AID 1347061; cut-off not given, nearly all actives have AC50 up to about 37 µM;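 further: cells exposed to compound for 48 hours before readout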); details: CellTiter-Glo ATP luminescence
# [2] = viability loss in pontine glioma line – cell-based, JHH-DIPG-1, MIPE4.0, CellTiter-Glo, qHTS, dose response (AID 1347062; cut-off not given, nearly all actives have AC50 up to about 27 µM;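 on AC50: cells exposed to compound for two days before readout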); details: JHH-DIPG-1 viability, CellTiter-Glo ATP luminescence
# [3] = viability loss in pontine glioma line – cell-based, SU-DIPG-IV, MIPE4.0, CellTiter-Glo, qHTS, dose response (AID 1347063); details: CellTiter-Glo ATP luminescence;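 further: compound exposure lasted 48 hours before the viability readout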
# [4] = viability loss in pontine glioma line – cell-based, SU-DIPG-XXV, MIPE5.0, CellTiter-Glo, qHTS, dose response (AID 1347065; cut-off not given, nearly all actives have AC50 up to about 26 µM;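 further: cells exposed to compound for 48 hours before ATP readout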); details: CellTiter-Glo ATP luminescence
# [5] = growth inhibition of DIPG cells – cell-based, MIPE5.0 library, qHTS (AID 1347068; cut-off not given, nearly all actives have IC50 up to about 30 µM); details: SU-DIPG-XXV viability
# [6] = growth inhibition of DIPG cells – cell-based, MIPE4.0 library, CellTiter-Glo luminescence, qHTS (AID 1347066); details: SU-DIPG-VI viability, CellTiter-Glo ATP luminescence;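 further: cells exposed to compound for 48 hours before readout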
# [7] = JHH-DIPG-1 glioma cell viability, MIPE5.0 library, CellTiter-Glo luminescence, qHTS (AID 1347067; cut-off not given, nearly all actives have AC50 up to about 26 µM;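 further: cells exposed to compound for 48 hours before readout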); details: JHH-DIPG-1 glioma viability, CellTiter-Glo ATP luminescence
# [8] = viability loss with induced miR-34 in A549 – imaging, A549 dox-inducible miR-34, nuclei and caspase counts, primary screen (AID 1347080;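 active means compounds whose cell count with miR-34 switched on is under 0.7 times the count with it off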); details: A549 miR-34 inducible, Hoechst nuclei count, 48 h
# [9] = MELAS cybrid and Rieske KO viability enhancers – cell-based, MELAS cybrids, Rieske KO mouse fibroblasts, CellTiter-Glo, primary screen (AID 1508586;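 active means mean z-score across replicates of 1.96 or higher in either the MELAS or the Rieske mutant cell line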;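 further: z relative to plate mean and SD of compound and empty wells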); details: low glucose
# [10] = stronger effect = lower value, cell number ratio, induced over uninduced
# [11] = measured here: relative caspase fold change +Dox/-Dox
# [12] = measured here: total cells with miR-34 induction, stronger effect = lower value
# [13] = measured here: total cells without miR-34 induction
# [14] = MELAS cybrid survival, CellTiter-Glo 48 h, stronger effect = higher value
# [15] = Rieske KO mouse fibroblast survival, CellTiter-Glo 72 h
structure (smiles),measurement,setting,value
C[C@]12CC[C@H](O)CC1=CCC1C2CC[C@]2(C)C(n3cnc4ccccc43)=CCC12 (stereo not given in full),outcome,[1],inactive
same,outcome,[2],inactive
same,outcome,[3],inactive
same,AC50,[4],20.9 µM (active)
same,outcome,[5],inactive
COc1ccc(CC2SC(=O)NC2=O)cc1C(=O)NCc1ccc(C(F)(F)F)cc1 (stereo not given),outcome,[1],inactive
same,outcome,[2],inactive
same,outcome,[3],inactive
same,outcome,[4],inactive
same,outcome,[6],inactive
same,outcome,[7],inactive
same,outcome,[5],inactive
C1=C/COCc2cc(ccc2OCCN2CCCC2)Nc2nccc(n2)-c2cccc(c2)OCC/1,AC50,[1],14.8 µM (active)
same,AC50,[2],4.18 µM (active)
same,AC50,[3],2.35 µM (active)
same,AC50,[6],5.26 µM (active)
CCC[C@H]1C[C@H](C(=O)N[C@@H]([C@@H]2O[C@@H](SC)[C@@H](O)[C@@H](O)[C@H]2O)[C@H](C)Cl)N(C)C1,outcome,[1],inactive
same,outcome,[2],inactive
same,outcome,[3],inactive
same,outcome,[6],inactive
Cc1nnc(C(C)C)n1C1C[C@H]2CC[C@@H](C1)N2CC[C@H](NC(=O)C1CCC(F)(F)CC1)c1ccccc1 (stereo not given in full),outcome,[1],inactive
same,outcome,[2],inactive
same,outcome,[3],inactive
same,outcome,[6],inactive
C[C@H](NCc1ccc2c(c1)nc(NC(=O)c1ccc(-c3cn[nH]c3)s1)n2CCc1ccccc1)C(C)(C)C,AC50,[1],2.96 µM (active)
same,AC50,[2],1.05 µM (active)
same,AC50,[3],1.32 µM (active)
same,AC50,[6],5.26 µM (active)
Nc1ccn([C@H]2CS[C@@H](CO)O2)c(=O)n1,outcome,[1],inactive
same,outcome,[2],inactive
same,outcome,[3],inactive
same,outcome,[6],inactive
CC(O)C1C(=O)N2C(C(=O)O)=C(SC3CNC(C(=O)N(C)C)C3)C(C)C12 (stereo not given),outcome,[1],inactive
same,outcome,[2],inactive
same,outcome,[3],inactive
same,outcome,[6],inactive
same,fold change,[8]; [10],0.9 (inactive) and 0.956 (inactive)
same,fold change,[8]; [11],2.32 and 0.899
same,cell count,[8]; [12],9280 and 7430
same,cell count,[8]; [13],10300 and 7780
same,z-score,[9]; [14],-0.432 (inactive)
same,z-score,[9]; [15],0.361
CN(N=O)C(=O)N[C@H]1C(O)OC(CO)[C@@H](O)[C@@H]1O (stereo not given in full),outcome,[1],inactive
same,outcome,[2],inactive
same,outcome,[3],inactive
same,outcome,[6],inactive
Nc1nc2[nH]cc(CCc3ccc(C(=O)N[C@@H](CCC(=O)O)C(=O)O)cc3)c2c(=O)[nH]1,outcome,[1],inactive
same,outcome,[2],inactive
same,outcome,[3],inactive
same,outcome,[6],inactive
same,outcome,[7],inactive
same,outcome,[5],inactive
same,fold change,[8]; [10],1.36 (inactive)
same,fold change,[8]; [11],0.473
same,cell count,[8]; [12],3100
same,cell count,[8]; [13],2280
same,z-score,[9]; [14],-0.725 (inactive)
same,z-score,[9]; [15],-0.391
N#CC(=C(O)c1ccc(Cl)cc1Cl)c1nc2cc(Cl)ccc2c(=O)[nH]1,outcome,[1],inactive
same,outcome,[2],inactive
same,outcome,[3],inactive
same,outcome,[6],inactive
O=C(O)[C@H]1O[C@H](Oc2cc3oc(-c4ccccc4)cc(=O)c3c(O)c2O)[C@H](O)[C@@H](O)[C@@H]1O,outcome,[1],inactive
same,outcome,[2],inactive
same,outcome,[3],inactive
same,outcome,[6],inactive
CCN1C[C@H](C)n2c(c(O)c3c(=O)n(Cc4ccc(F)c(Cl)c4)nc(C(=O)NC)c32)C1=O,outcome,[1],inactive
same,outcome,[2],inactive
same,outcome,[3],inactive
same,outcome,[6],inactive
N#CC[C@H](C1CCCC1)n1cc(-c2ncnc3[nH]ccc23)cn1,outcome,[1],inactive
same,outcome,[2],inactive
same,outcome,[3],inactive
same,outcome,[6],inactive
same,outcome,[5],inactive
Cn1c(N2CCCCS2(=O)=O)nc(C(=O)NCc2ccc(F)cc2)c(O)c1=O,outcome,[1],inactive
same,outcome,[2],inactive
same,outcome,[3],inactive
same,outcome,[6],inactive
same,fold change,[8]; [10],0.915 (inactive)
same,fold change,[8]; [11],0.973
same,cell count,[8]; [12],7350
same,cell count,[8]; [13],8040
same,z-score,[9]; [14],-0.418 (inactive)
same,z-score,[9]; [15],0.522
